Compound activity (PubChem BioAssay)
Only some compounds are listed: those with a hit (about 21% of all), similar ones and a draw of the others.
Pf growth 48h: inhibits P. falciparum growth in the first generation, 48 h | P. falciparum luciferase growth in erythrocytes, 48 h | AID 504832 | Potency, µM (titrated, usually from 28.7 µM), actives largely listed as inhibitors | 5.9% of 310,000 active
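Read-out is firefly luciferase luminescence from an integrated reporter in P. falciparum, so falling signal marks reduced parasite growth. Infected erythrocytes were at 2% hematocrit and 0.1% parasitemia (final) in Albumax-supplemented RPMI 1640.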
Pf growth 96h: P. falciparum growth inhibition at 96 hour, primary screen for plastid delayed-death inhibitors; P. falciparum luciferase reporter growth, 96 h; Potency, µM (top dose mostly 28.7 µM), actives largely listed as inhibitors; 6.9% of 320,000 active; AID 504834
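Infected RBCs, 2% Hct / 0.05% parasitemia final; luciferase-reporter P. falciparum; cpd 96 h, 37 C, 5% CO2; luciferase detection reagent; luminescence.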
HCV inh: HCV inhibition | Huh7.5.1 HCVcc-Cre infection, luciferase reporter, 44 h | Potency, µM (top dose mostly 41.8 µM), actives largely listed as inhibitors | 3.4% of 340,000 active
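1,000 cells/well; 4 h culture; + compound; + HCVcc-Cre (~0.5 moi); 44 h; luciferase substrate, RT 15 min; read 15 sec.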
Shiga inhibitor: blocks Shiga toxin action in Vero cells. Vero cells, Shiga toxin protein synthesis inhibition reporter. inhibition, % at 38.7 µM. 9.2% of 290,000 active. AID 2315; in the data active = inhibition mostly above about 28%, no sharp cut-off; inactive = mostly below about 43%
HCMV antiviral: human cytomegalovirus inhibition. HFF cells, HCMV-luciferase reporter, 72 h; stronger effect = lower value. activity change, negative = inhibition, % at 57.5 µM. 4.5% of 410,000 active; in the data active = activity change below about -60%; inconclusive = no clear call, values can overlap the other calls; inactive = above about -39%
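Two-dose cell screen: HFF monolayers treated with compounds and infected with luciferase-expressing HCMV at 1 PFU/cell, 72 h at 37C, then lysed for luciferase measurement.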
Cycloheximide cs: counter-screen hit for Shiga toxin inhibitors, cycloheximide | AID 2314 | 12% of 300,000 active | max response, % | cell reporter, cycloheximide protein synthesis inhibition counterscreen; in the data active = max response mostly above about 13%, no sharp cut-off; inactive = mostly below about 14%; also: read at 38.3 µM for the half of the compounds with a filed dose
Numbers stand for hits; – = inactive; ? = inconclusive; · = no result shown; [ ] = dose if it differs, or a comment. Unless noted, calls follow the shape of the dose curve; as a rule, active = well fitted inhibition curve with a large enough effect; inconclusive = small, poorly fitted or top-dose-only effect, or another doubt; inactive = no such curve, though single readings can be large or run the other way.

SMILES	Pf growth 48h	Pf growth 96h	HCV inh	Shiga inhibitor	HCMV antiviral	Cycloheximide cs
Cn1c(=O)c2c(ncn2CCN(CCO)Cc2ccccc2)n(C)c1=O	–	7.4µM	–	–	–	–
COc1ccc(OC)c(NC(=O)CN(C)S(=O)(=O)c2ccc3[nH]c4c(c3c2)CCCC4)c1	·	·	·	·	–	·
CCN(C(=O)/C=C/c1ccccc1)C1CCCCC1	–	13µM	–	–	–	6.9
O=C1C(=O)N(CCCn2ccnc2)C(c2ccc(Br)cc2)/C1=C(\O)c1ccc2c(c1)OCCO2 (centres undefined)	–	9.3µM	–	–	–	–
Cc1nc(CS(=O)(=O)c2ccccn2)sc1C(=O)NNC(=O)c1ccccc1	–	–	–	–	–	–
Cn1c(-c2c(N)n(-c3ccccc3)c3nc4ccccc4nc23)nc2ccccc21	9.3µM	6.6µM	–	–	–	–
COc1ccc(NC(=O)CN2CCN(c3ccccc3C)CC2)cc1	–	?	–	–	–	–
CN1CCN(C(=O)c2cc3c(=O)n4ccccc4nc3s2)CC1	–	–	–	49	–	12
C/C(=N\Nc1ccc(S(N)(=O)=O)cc1[N+](=O)[O-])c1cccnc1	–	–	–	–	–	–
COc1ccc2c(c1)C(C)=CC(C)(C)N2S(=O)(=O)c1ccc(C)cc1	?	–	–	–	-85.9	–
Cc1nc2cc(N3CCCCC3)c(NC(=O)c3cccnc3)cc2c(=O)n1Cc1ccccc1	2.9µM	·	?	–	–	–
CC1(C)O[C@H]2C[C@@H]3[C@H]4CCC5=CC(=O)CC[C@@]5(C)[C@]4(F)[C@@H](O)C[C@@]3(C)[C@@]2(C(=O)CCl)O1	5.1µM	4.1µM	·	·	·	·
COc1cc(CCC(=O)NCc2ccc3c(c2)CCN3C(=O)c2ccccc2)cc(OC)c1OC	·	·	·	·	–	·
Cc1cc(NC(=O)Cn2nc(C(=O)O)c3ccccc3c2=O)c([N+](=O)[O-])cc1C	–	–	–	–	–	–
CCOc1ccc(NC(=O)CSc2nc(-c3cccs3)cc(C(F)(F)F)c2C#N)cc1	·	·	·	·	–	·
CC(C)(C)c1ccc(NC(=O)Nc2ccc(F)cc2)cc1	?	–	10µM	68.4	–	42.0
CCOc1ccc(NC(=O)Cn2c(=O)n(Cc3nc(-c4ccccc4)no3)c(=O)c3ccccc32)cc1	·	·	·	·	–	·
Fc1c(F)c(F)c(N/N=C/c2c[nH]c3ccccc23)c(F)c1F	–	?	?	–	-65	16
COC(=O)N/N=C/c1c[nH]c2ccccc12	–	–	–	–	–	–
COc1cccc(CNc2ccc(C)c(Cl)c2)c1	–	?	–	64	–	39
S=C(Nc1ccccc1)Nc1ccc(Cl)cc1Cl	–	–	–	139.5	–	28.7
Cc1ccc(C)c(Cn2nnc3c(=O)[nH]c(C4CCCN(C(=O)C5CCCCC5)C4)nc32)c1 (centres undefined)	6.6µM	–	–	–	–	–
Cc1ccc(NC(=O)CCOc2ccccc2C)cc1C	–	–	–	–	–	26
COc1ccc2[nH]c(=O)c(CN(Cc3ccco3)C(c3nnnn3Cc3ccccc3)C(C)C)cc2c1 (centres undefined)	·	3.3µM	?	–	-98	–
Cc1ccccc1-c1noc(-c2ccc(N3CCOCC3)c([N+](=O)[O-])c2)n1	·	·	·	·	–	·
SMILES	Pf growth 48h	Pf growth 96h	HCV inh	Shiga inhibitor	HCMV antiviral	Cycloheximide cs
Cc1cc(C)cc(NC2=C(N)C(=O)c3ccccc3C2=O)c1	?	–	–	122	·	43
CCN(CC)S(=O)(=O)c1ccc2c(c1)c(=O)c(C(=O)NCc1ccccc1)cn2C	·	·	·	·	–	·
Cc1ccc(-c2nnc(SCC(=O)Nc3ccc4c(c3)oc3ccccc34)n2C)c(Cl)c1	·	–	?	–	-86.0	–
CC(=O)n1cc(Nc2ccccc2C(=O)O)c2ccccc21	–	–	–	–	–	–
CCc1nnc(NC(=O)CS(=O)(=O)Cc2ccccc2)s1	–	–	–	–	–	–
Cc1ccc(C(=O)NNC(=O)c2csc(N3CCOCC3)n2)s1	–	–	–	·	–	·
O=c1oc2c(CN3CCCCCC3)c(O)ccc2cc1-c1nc2ccccc2[nH]1	2.33µM	–	·	–	·	–
Cc1ccc(-c2ccc(CCC(=O)O)n2-c2cccc(C(=O)O)c2)cc1	–	–	–	152	–	71
O=C(NCC1CCCO1)C(=O)c1c[nH]c2ccccc12 (centres undefined)	–	–	–	162	–	27
CCc1ccc(S(=O)(=O)/N=C2\C=C(Nc3cccc(C(=O)O)c3)C(=O)c3ccccc32)cc1	1.7µM	–	?	–	–	–
COc1ccc(NC(=O)CN(C)C(=O)c2ccc(-c3cccc(C(F)(F)F)c3)o2)cc1	?	0.37µM	–	–	–	–
Cc1ccc(NC(=O)c2cc3c(-c4ccccc4)nn(-c4ccccc4)c3s2)cc1	·	·	·	·	–	·
Cc1ccc(-n2c(N)c(C(=O)N3CCOCC3)sc2=S)cc1	–	–	?	–	–	–
FC(F)(F)c1cc(Cl)c2nnc(-c3cccnc3)n2c1	–	–	–	–	–	–
COc1ccc(N2CCN(CCNC(=O)C3CC(=O)N(C4CCCC4)C3)CC2)cc1 (centres undefined)	–	1.9µM	–	–	–	–
c1cc(-c2nnc3sc(C4CCCCC4)nn23)ccn1	?	?	–	–	-80	–
CCN(CC(=O)Nc1ccccc1OC)C(=O)c1ccc(NC(=O)c2cccs2)cc1	7.4µM	?	?	·	–	·
CC1Cc2ccccc2N1C(=O)CSc1nccc(=O)[nH]1 (centres undefined)	–	–	–	–	–	–
CCOC(=O)N/N=C/c1cc(C)n(-c2cccc3ccccc23)c1C	11.7µM	9.28µM	–	–	–	–
CC(=O)Nc1ccc2nc(NC(=O)c3ccc([N+](=O)[O-])s3)sc2c1	?	–	·	–	·	–
O=C(CC1CCCCC1)c1c(O)c2ccccc2oc1=O	–	–	–	–	-68	–
O=C(O)c1ccccc1OCc1ccccc1Br	–	–	–	–	–	–
CCOC(=O)c1sc(S(C)=O)c2c1CCc1conc1-2 (centres undefined)	?	?	–	–	–	–
NCCCn1c(C(=O)c2ccc(Cl)cc2)c2ccc(C(F)(F)F)cc2[n+]1[O-]	9.28µM	?	?	·	–	·
CCOC(=O)c1c(C)[nH]c(C(=O)OCC(=O)N2CCN(S(=O)(=O)c3ccc(C)cc3C)CC2)c1C	15µM	7.4µM	14µM	·	–	·
SMILES	Pf growth 48h	Pf growth 96h	HCV inh	Shiga inhibitor	HCMV antiviral	Cycloheximide cs
O=C(Cc1ccc2c(c1)OCCO2)Nc1cc(Cl)ccc1N1CCOCC1	12µM	?	?	·	–	·
CC(=O)Nc1ccc(NC(=O)c2ccc(COc3ccc(C)cc3)o2)cc1	–	9.3µM	–	111	–	19
CCCOc1ccc(CNC(=O)c2cc3ccccn3n2)cc1	·	·	·	·	–	·
Clc1cccc(N=NN2CCOCC2)c1Cl	?	–	–	–	–	20.3
Cc1c(Cl)cccc1NS(=O)(=O)c1ccc(-c2cnc(C3CC3)o2)cc1	·	·	·	·	-80	·
C=C1CC[C@H](O)C/C1=C/C=C1\CCC[C@]2(C)[C@@H]([C@H](C)CCCC(C)(C)O)CC[C@@H]12	?	–	·	·	·	·
COc1ccc(S(=O)(=O)NCC(=O)Nc2ccc3c(c2)OCCO3)cc1OC	?	–	–	–	–	–
